# Only some compounds are listed: those with a hit (about 11% of all), similar ones and a draw of the others.
# JMJD2A Tudor inh – blocks the human JMJD2A Tudor domain; AID 504339; AlphaScreen JMJD2A-Tudor / H3K4me3 peptide binding; O75164; hit rate 4.4% among 390,000; Potency, µM (doses to about 114 µM), inactives show top-dose activity change, negative = inhibition, usual class: inhibitors; note: potency is the fitted concentration of half-maximal effect; % is set by controls: 0 for no effect and ±100 for the full control effect; nearly all actives have a fitted effect of over 50% in size
# L3MBTL1 block – inhibitors of human L3MBTL1; Q9Y468; AlphaScreen L3MBTL1–H3K9me1 peptide binding; Potency, µM (highest dose often 57.1 µM), without a hit: at the highest dose activity, negative = inhibition, actives largely listed as inhibitors; hit rate 0.66% among 230,000; note: potency is the fitted concentration of half-maximal effect; % is set by controls: 0 for no effect and ±100 for the full control effect; nearly all actives have a fitted effect of over 60% in size
#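 Read-out is AlphaScreen signal from streptavidin donor and nickel chelate acceptor beads (10 ug/mL final each) bridging L3MBTL1 (50 nM) and biotinylated K9-monomethylated H3(1-15) peptide (75 nM), after 30 min compound exposure at room temperature.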
# HP1b chromo inh – blocks HP1-beta chromodomain binding to methylated histone tails; P83916; hit rate 0.56% among 390,000; Potency, µM (series often up to 114 µM), for inactives: at the highest dose activity change, negative = inhibition, most hits filed as inhibitors; AID 540317; AlphaScreen HP1-beta / biotin-H3K9me3 peptide binding; note: potency is the fitted concentration of half-maximal effect; nearly all actives have a fitted effect of over 70% in size
# Target sequence (P83916 whole entry, looked up): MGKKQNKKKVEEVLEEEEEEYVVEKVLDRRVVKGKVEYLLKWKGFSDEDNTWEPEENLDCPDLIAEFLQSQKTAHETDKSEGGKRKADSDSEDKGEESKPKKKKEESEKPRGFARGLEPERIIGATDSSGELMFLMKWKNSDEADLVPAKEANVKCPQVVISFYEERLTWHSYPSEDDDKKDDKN
#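 Compound inhibition of the preformed complex between 50 nM HP1-beta and 50 nM biotinylated H3K9me3 peptide was read by AlphaScreen. Buffer was PBS pH 7.4 with 0.01% Tween-20. Incubations ran 30 min at room temperature, with 10 ug/mL donor/acceptor beads.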
# PI5P4Ka inh – inhibitors of human PI5P4K alpha; AID 652105; max response, %; hit rate 1.2% among 330,000; P48426; PI5P4Kalpha enzyme, ADP-Glo luminescence, 60 min; stronger effect = lower value; active = max response of -50% or lower; inconclusive = between -30% and -50%; inactive = -30% or higher; note: value at the top dose of about 77 µM; % is set by controls: 0 for no effect and ±100 for the full control effect
# Target sequence (P48426 whole entry, looked up): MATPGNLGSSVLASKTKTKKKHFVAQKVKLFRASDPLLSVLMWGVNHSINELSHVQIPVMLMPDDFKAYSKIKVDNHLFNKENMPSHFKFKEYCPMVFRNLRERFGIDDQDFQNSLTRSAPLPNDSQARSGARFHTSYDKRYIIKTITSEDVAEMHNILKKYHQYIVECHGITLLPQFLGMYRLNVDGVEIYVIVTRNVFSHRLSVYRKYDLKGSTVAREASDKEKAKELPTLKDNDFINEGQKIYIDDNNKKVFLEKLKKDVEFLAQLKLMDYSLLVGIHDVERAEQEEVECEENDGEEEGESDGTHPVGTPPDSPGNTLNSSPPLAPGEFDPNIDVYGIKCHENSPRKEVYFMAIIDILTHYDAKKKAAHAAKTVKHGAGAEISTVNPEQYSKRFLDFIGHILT
#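 Reactions run in 0.038 M HEPES pH 7.4, 0.28 mM EGTA, 0.1% CHAPS and 5% DMSO, with PI5P4Kalpha, substrate, compound and 5 microM ATP final, one hour at room temperature. Readout is ADP-Glo luminescence.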
# BAZ2B block – BAZ2B (human) inhibition; AlphaScreen BAZ2B-H3K14Ac peptide displacement; Potency, µM (doses to about 114 µM), without a hit: at the top dose activity change, negative = inhibition, actives largely listed as inhibitors; hit rate 4.4% among 360,000; AID 504333; note: potency is the fitted concentration of half-maximal effect; % is set by controls: 0 for no effect and ±100 for the full control effect; nearly all actives have a fitted effect of over 60% in size
#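 Multi-concentration screen (max 110 uM) measuring displacement of acetylated histone H3 peptide from BAZ2B by AlphaScreen, using 50 nM protein, 50 nM peptide and 10 ug/mL streptavidin donor plus Ni-chelate acceptor beads.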
# G9a inh – blocks human histone lysine methyltransferase G9a; Q96KQ7; G9a H3K9 monomethylation, AlphaScreen, 2 h; Potency, µM (doses to about 102 µM), for the others: at the highest dose activity, negative = inhibition, hits mostly inhibitors; hit rate 8.8% among 350,000; AID 504332; note: potency is the fitted concentration of half-maximal effect; % is set by controls: 0 for no effect and ±100 for the full control effect; nearly all actives have a fitted effect of over 75% in size
#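 G9a (20 nM) was preincubated 15 min with compound, then reacted 2 h at room temperature with 500 nM biotin-H3K9 peptide and 20 µM SAM. Monomethyl-H3K9 detected by AlphaScreen using anti-H3K9me1 antibody.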
# * marks the source's active call; other numbers are inactive results; ? = inconclusive; / = no result given; [ ] = another dose, or the depositor's remark. Unless noted, calls come from the whole dose curve; as a rule, active = well fitted inhibition curve with a large enough effect; inconclusive = small, poorly fitted or top-dose-only effect; inactive = no such curve, though single readings can be large or run the other way.
SMILES,JMJD2A Tudor inh,L3MBTL1 block,HP1b chromo inh,PI5P4Ka inh,BAZ2B block,G9a inh
Cc1[nH]c2ccccc2c1Cc1nnc(SCc2ccccc2)o1,?,/,-3.1%,2.1,?,70.8µM*
CCCN(CCC)C(=O)CSc1nnc2cc(C)c3cc(C)cc(C)c3n12,15.8µM*,/,43.5%,/,-20.4%,2.51µM*
CCOc1ccccc1CNC(=O)CCCN1C(=O)CCn2nc(-c3cccn3C)cc21,?,/,-9.4%[57 µM],/,?,-42.1%[59 µM]
COc1ccc(N2CCN(CC(=O)c3ccc(Cl)cc3)CC2)cc1,?,/,17.6%,-8.6,?,22.4µM*
Cc1cc(F)ccc1NCc1ccccc1-c1nnc(-c2ccccc2Cl)o1,-28.1%,/,1.5%,/,-38.8%,?
CC1Cc2cc(S(=O)(=O)CCC(=O)Nc3ccc(F)cc3)ccc2N1C(=O)C1CC1 (stereo unspecified),-10.3%,/,34.0%,/,-14.5%,?
Cc1ccc(-c2nc3cc(Cl)ccc3o2)cc1NC(=O)c1cc2ccccc2o1,-15.7%,/,13.3%,/,2.3%,-3.5%[59 µM]
CCc1ccc(NC(=O)CC2C(=O)N(c3cccc(OC)c3)C(=O)N2Cc2ccco2)cc1 (stereo unspecified),-24.1%,/,25.7%,/,-24.3%,?
COc1ccc(NC(=O)/C(Cl)=C(/Cl)S(=O)Cc2ccc(Cl)cc2)cn1 (stereo unspecified),-28.5%,-14.2%,50.2%,-3.2,-15.5%,11.2µM*
Nc1ccc(S(=O)(=O)c2ccc(Cl)cc2)cc1,-11.0%,/,18.7%,/,8.6%,6.6%[59 µM]
Fc1ccc(N2CCN(c3nc4ccccc4c4nc(-c5cccnc5)nn34)CC2)cc1,-7.3%,/,25.3%,/,6.3%,7.0%[59 µM]
COc1ccc(-c2nc3cccc(OC)c3c(=O)n2Cc2ccccc2)cc1COc1ccc(NC(C)=O)cc1,50.1µM*,/,/,/,/,/
COCc1nnc(NC(=O)C2CC(=O)N(C3CCCCC3)C2)s1 (stereo unspecified),5.7%,/,6.1%,-2.1,-11.6%,/
Cc1nonc1OCCCNc1ccc([N+](=O)[O-])cc1Cl,-25.7%[57.1 µM],/,28.9%,5.0,-26.1%,1.26µM*
O=C1OC(c2cccs2)=N/C1=C\c1ccc(-c2ccccc2Cl)o1,?,-5.3%,?,/,-36.4%,39.8µM*
O=C(O)c1ccc2c(c1)C(=O)N([C@H](Cc1ccc(C(F)(F)F)cc1)C(=O)O)C2=O,-6.2%,8.0%,/,/,4.8%,-1.5%[12.7 µM]
Cc1ccc(C)n1-c1nc(=S)[nH][nH]1,3.16µM*,/,15.8µM*,/,?,1.26µM*
COc1cc(/C=N/NC(=S)Nc2cccc(S(=O)(=O)N(C)C)c2)cc(OC)c1O,-16.6%,-14.4%,23.5%,22.1,-32.2%,3.5%[59 µM]
O=C(NCC(c1cccs1)N1CCOCC1)c1ccccc1NS(=O)(=O)c1cccc([N+](=O)[O-])c1 (stereo unspecified),?,2.9%,-14.9%,-0.2,?,6.0%[59 µM]
COc1ccccc1N1CCN(CC(=O)c2ccc(F)cc2)CC1,14.1µM*,1.5%,?,0.4,56.2µM*,/
N#CC1=C(N)NC(=S)C(C(N)=O)C1c1ccc([N+](=O)[O-])cc1 (stereo unspecified),89.1µM*,-4.8%,7.1%,-56.4*,-34.0%,/
O=C(NCC(c1cccs1)N1CCOCC1)c1ccccc1NS(=O)(=O)c1ccc(Cl)cc1 (stereo unspecified),-19.1%,-3.4%,11.9%,3.6,-1.4%,70.8µM*
COC(=O)c1ccc(NC(=O)CC2C(=O)N(c3cccc(OC)c3)C(=O)N2Cc2cccs2)cc1 (stereo unspecified),0.7%,/,24.2%,/,-12.1%,-5.2%[59 µM]
Cc1ccc(NC(=O)c2cnc(SCC(=O)N3CCCc4ccccc43)n(C)c2=O)cc1C,-0.6%,/,29.4%,/,-8.6%,-3.3%[59 µM]
CCCCCNc1nc2sc3c(c2c(=O)n1-c1cccc(Cl)c1)CCN(C)C3,-20.5%,?,-5.4%,10.8,-23.3%,50.1µM*
CCc1ccc(C(=O)c2cn(CC(=O)NC3CCCCC3)c3nc(C)ccc3c2=O)cc1,-20.5%,/,26.8%,/,-3.5%,0.1%[59 µM]
N#Cc1c(NC(=O)CSc2nnc(-c3ccncc3)n2CC2CCCO2)sc2c1CCCC2 (stereo unspecified),-25.3%,-4.1%,6.7%,0.3,-27.6%,?
